# Measured values reported in the supplement of paper PMC6555819.
# Columns and labels:
# Experiment in all cases: PBM binding z-score (relative to random genomic background probes); higher = stronger binding; sequences stand for … in GC…GCGATTGACAGCGTAGAATGAAGG
# [1] = tested on: FXR:RXRa (NR concentration 270 nM, RXRa partner concentration 90 nM)
# Outline: (§1)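 Ligand-free nuclear receptor dimers were bound for 1 h to custom Agilent 4×180K protein-binding microarrays. Detection used antibodies against each partner (one per run). Binding z-scores rest on regression-normalized fluorescence, with random background probes as the reference.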
# [2] = tested on: LXRa:RXRa (NR concentration 270 nM, RXRa partner concentration 90 nM)
# Outline: as §1
# [3] = tested on: LXRa homodimer (NR concentration 270 nM)
# Outline: as §1
# [4] = tested on: LXRb:RXRa (NR concentration 270 nM, RXRa partner concentration 90 nM)
# Outline: as §1
# [5] = tested on: LXRb homodimer (NR concentration 270 nM)
# Outline: as §1
# [6] = tested on: PPARg:RXRa (NR concentration 180 nM, RXRa partner concentration 90 nM)
# Outline: as §1
# [7] = tested on: PPARg:RXRa 270nM:90nM, anti-RXR (NR concentration 270 nM, RXRa partner concentration 90 nM)
# Outline: as §1
# [8] = tested on: PPARg:RXRa 30nM:10nM, anti-RXR (NR concentration 30 nM, RXRa partner concentration 10 nM)
# Outline: as §1
# [9] = tested on: PPARg:RXRa 90nM:30nM, anti-RXR (NR concentration 90 nM, RXRa partner concentration 30 nM)
# Outline: as §1
# [10] = tested on: PPARg:RXRa DBDmut IVT, anti-RXR (DBD mutation: RXRa K156A/R161A, NR concentration 270 nM, RXRa partner concentration 90 nM)
# Outline: as §1
# [11] = tested on: PPARg:RXRa IVT, anti-PPARg (NR concentration 270 nM, RXRa partner concentration 90 nM)
# Outline: as §1
# [12] = tested on: PPARg DBDmut:RXRa IVT, anti-PPARg (DBD mutation: PPARg1 K132A/R137A, NR concentration 270 nM, RXRa partner concentration 90 nM)
# Outline: as §1
# [13] = tested on: PPARg DBDmut IVT, anti-PPARg (DBD mutation: PPARg1 K132A/R137A, NR concentration 270 nM)
# Outline: as §1
# [14] = tested on: PPARg homodimer (NR concentration 180 nM)
# Outline: as §1
# [15] = tested on: PXR:RXRa (NR concentration 270 nM, RXRa partner concentration 90 nM)
# Outline: as §1
# [16] = tested on: PXR homodimer (NR concentration 270 nM)
# Outline: as §1
# [17] = tested on: RARa:RXR (NR concentration 270 nM, RXRa partner concentration 90 nM)
# Outline: as §1
# [18] = tested on: RARa homodimer (NR concentration 270 nM)
# Outline: as §1
# [19] = tested on: RARb:RXRa (NR concentration 270 nM, RXRa partner concentration 90 nM)
# Outline: as §1
# [20] = tested on: PPARa:RXRa (NR concentration 270 nM, RXRa partner concentration 90 nM)
# Outline: as §1
Sequence,PBM binding z-score [1],PBM binding z-score [2],PBM binding z-score [3],PBM binding z-score [4],PBM binding z-score [5],PBM binding z-score [6],PBM binding z-score [7],PBM binding z-score [8],PBM binding z-score [9],PBM binding z-score [10],PBM binding z-score [11],PBM binding z-score [12],PBM binding z-score [13],PBM binding z-score [14],PBM binding z-score [15],PBM binding z-score [16],PBM binding z-score [17],PBM binding z-score [18],PBM binding z-score [19],PBM binding z-score [20]
TAGCCTAAGTCATGGGCCAGTATACCACGCGAAC,-0.178,-0.0929,-0.218,-0.0253,-0.797,0.437,0.385,-0.251,0.254,-0.872,-0.144,-0.174,-0.856,-0.397,-0.259,-0.135,0.041,-0.286,0.0943,
TGACTGAGGTTAAAGATCAGGGAACGTGGCGTCG,2.91,2.35,-0.224,1.69,-0.22,3.09,3.98,2.03,3.59,-0.162,1.61,0.314,0.079,0.216,2.03,-0.418,2.68,-0.102,2.05,
GATACGGGGTCAGCTAGAGGCCAGAGTATGGAAA,7.6,5.46,-0.127,5.17,0.715,7.74,7.16,3.25,5.78,3.12,4.66,1.44,0.481,4.42,5.75,0.6,6.84,0.888,5.15,
TAGCCTAGGTCATTCAGGGGCCAGTATGGAAAGC,4.71,3.88,0.839,2.81,1.22,2.1,2.25,0.204,1.74,1.58,2.93,0.514,-0.26,2.13,2.46,-0.398,3.77,0.0659,4.11,
CCTACTGGGCCAATGTCATTGATCAGTCAAAGCA,-0.931,-0.71,-0.956,-0.421,-0.826,0.865,0.774,-0.129,0.12,3.94,2.99,-0.0732,-0.746,-0.246,-0.427,-0.747,-0.51,-1.11,0.363,
AGAATGAGGTTAACAAAGATCAGGGAAACGCTTG,2.66,5.37,0.105,2.63,-0.171,2.62,2.59,1.09,1.88,3.76,3.12,0.964,0.512,0.76,1.72,0.159,2.07,1.01,2.01,
TAGCCTAGGTCATGCGGGCCAGTATAGTGTCGGC,3.95,3.16,0.141,1.55,-0.409,1.98,2.32,-0.028,1.01,1.77,2.76,-0.107,-0.0866,0.667,1.37,-0.724,2.44,-0.846,3.66,
ACCAGCAGGCCAAGGGTCACTCAAGATTAGTCCG,2.48,2.71,-0.066,2.55,-0.909,6.25,6.19,4.57,5.83,-0.293,2.57,-0.621,-0.244,2.32,2.95,-0.192,3.93,0.0192,3.37,
CGAACTAGGTCAAAGGTCAGTGAAAGGCGACGTA,7.45,6,2.09,5.55,0.335,,11.3,12.7,14,8.37,9.1,,4.58,5.51,,0.306,,2.87,,
TAGCCTAGGTCATAGGCCAGTATACCACGCGAAC,4.26,3.46,0.285,2.09,-0.0669,4.51,4.54,2.36,4.03,1.31,3.09,0.284,-0.111,1.91,1.47,-0.481,2.66,-0.0614,3.66,
TCGAGTAGGTTACGGGTGCATTCAGGGATGAAGA,0.435,0.756,-0.274,0.94,,2.3,2.7,2.01,2.23,2.9,3.34,,,0.289,1.62,0.692,1.33,-0.909,0.994,2.22
CTATGTAGGTTATGGGGGTCATTCAGTTTGAAAG,5.57,5.53,4.32,6.32,,8.27,7.54,5.25,7.06,7.32,7.49,,,4.13,6.22,12.9,6.28,1.72,3.67,6.04
CTATCTAGGTTAAGGGGGTCATTCAGTTTGAAAG,5.03,4.71,2.63,6.25,,8.5,7.76,6.25,7.89,7.65,7.5,,,4.89,6,13.2,6.07,2.58,3.68,5.95
TCATATAGGTCAAAGGTGAAAGTCGGTGTGGTAA,7.15,6.06,2.14,5.58,1.91,,9.8,10.4,11.4,8.06,7.84,1.77,2.53,3.28,5.31,1.13,,1.6,4.89,
CCGACTGGGGCAAAGGTCACCATACTCAGTACGA,4.94,4.64,1.94,4.54,-0.206,,10,12.4,11.1,5.43,6.94,0.0184,-0.117,4.04,5.34,0.429,,1.73,4.73,
CCGAGTAGGTTACGTGGGGGCATTCAGTGCGAAT,2.27,7.98,1.53,6.74,,1.87,3.65,0.89,2.73,4.47,4.6,,,0.555,5.23,6.32,2.42,0.183,2.09,3.6
